{"source": "the OligoGym collection", "data": [{"target": "ZMAT5", "assay": "pooled miR-30 sensor sort-seq; sequence = guide strand", "conditions": "shRNA", "values": [{"sequence": "TCTCGCTCTGACATGTGGGAAA", "sensor-assay potency score (higher = more potent)": -1.37}, {"sequence": "TTGGAGCCAAAGTCGCACTGGC", "sensor-assay potency score (higher = more potent)": -0.262}, {"sequence": "ATGTCGTACCAGACCTTCTTGG", "sensor-assay potency score (higher = more potent)": -1.05}, {"sequence": "TACTGGAAGACAGTGGTTCTGA", "sensor-assay potency score (higher = more potent)": 0.107}, {"sequence": "TCTGACATGTGGGAAAATCTGC", "sensor-assay potency score (higher = more potent)": -0.533}, {"sequence": "AAAATCTGCAGTTGGAGCCAAA", "sensor-assay potency score (higher = more potent)": -1.1}, {"sequence": "TGTCGTACCAGACCTTCTTGGC", "sensor-assay potency score (higher = more potent)": -0.415}, {"sequence": "TACCAGACCTTCTTGGCCTTGA", "sensor-assay potency score (higher = more potent)": 0.178}, {"sequence": "TTGTTCTGCTCATCCAGCAAGA", "sensor-assay potency score (higher = more potent)": -0.992}, {"sequence": "TGCATCTCGGAACATGTCGTAC", "sensor-assay potency score (higher = more potent)": -1.55}]}, {"target": "ZMYM3", "assay": "pooled miR-30 sensor sort-seq; sequence = guide strand", "conditions": "shRNA", "values": [{"sequence": "TTGAGCTCAGCAGCTGAGCAGG", "sensor-assay potency score (higher = more potent)": -1.2}, {"sequence": "TTGTTCAGTAGACACATCCTCA", "sensor-assay potency score (higher = more potent)": 0.00931}, {"sequence": "TTGTCTGTGCTCTCCAAGGTAG", "sensor-assay potency score (higher = more potent)": -0.839}, {"sequence": "TACACTGGGATTAATGTCCAGA", "sensor-assay potency score (higher = more potent)": -0.579}, {"sequence": "TTGGACTTCATCTCCACCTTGC", "sensor-assay potency score (higher = more potent)": 0.519}, {"sequence": "TAGAACTTGACAGGGCAGCGGA", "sensor-assay potency score (higher = more potent)": -0.668}, {"sequence": "TTTGTGACACACTTGAGCGTAG", "sensor-assay potency score (higher = more potent)": 0.22}, {"sequence": "TTGTACAGCAGCACACAGCCTT", "sensor-assay potency score (higher = more potent)": -0.282}, {"sequence": "AAACAGGTCACAGTCTTCCAGG", "sensor-assay potency score (higher = more potent)": -1.1}, {"sequence": "TTGACCACAGATCCCATCCTGC", "sensor-assay potency score (higher = more potent)": -0.277}, {"sequence": "TTCTGTTTGACTTCCTTTGGAC", "sensor-assay potency score (higher = more potent)": 0.00295}, {"sequence": "TTACACAGGGTCTTGCACCAGA", "sensor-assay potency score (higher = more potent)": 0.022}]}, {"target": "ZNF100", "assay": "pooled miR-30 sensor sort-seq; sequence = guide strand", "conditions": "shRNA", "values": [{"sequence": "TTAATTTGTTATCATGTTCTTT", "sensor-assay potency score (higher = more potent)": -0.0243}, {"sequence": "TATTTGTACAATATTTCTCAAG", "sensor-assay potency score (higher = more potent)": -1.35}, {"sequence": "TAATTTGTTATCATGTTCTTTG", "sensor-assay potency score (higher = more potent)": -0.537}, {"sequence": "TTAGTGAGGGCTGAGGACCAGT", "sensor-assay potency score (higher = more potent)": -0.895}, {"sequence": "TTTCCTATACAAACCCTGCTGA", "sensor-assay potency score (higher = more potent)": -0.0321}, {"sequence": "TTTGTTATCATGTTCTTTGTGC", "sensor-assay potency score (higher = more potent)": 0.633}, {"sequence": "TTTGTAACTGTAAATTGTCATG", "sensor-assay potency score (higher = more potent)": -1.22}, {"sequence": "TTCAAAATAAGACTGCACCAGA", "sensor-assay potency score (higher = more potent)": 0.0757}, {"sequence": "TTGAATTTGAAAATGTATGAAA", "sensor-assay potency score (higher = more potent)": -0.873}, {"sequence": "TTTCTAGTATGTCTTATCTTAT", "sensor-assay potency score (higher = more potent)": -1.12}, {"sequence": "TTCTCCAGTATAACTTACCTTA", "sensor-assay potency score (higher = more potent)": -0.393}]}, {"target": "ZNF135", "assay": "pooled miR-30 sensor sort-seq; sequence = guide strand", "conditions": "shRNA", "values": [{"sequence": "TCAAACGTCACTTGCTCCGGGT", "sensor-assay potency score (higher = more potent)": -0.579}, {"sequence": "TAGAACTGACAGTTTGACTTTG", "sensor-assay potency score (higher = more potent)": -0.0496}, {"sequence": "TATTTCTTCAGAGATGCCTTGC", "sensor-assay potency score (higher = more potent)": 0.235}, {"sequence": "TGTTCGATAAGTGCTGAGCTGT", "sensor-assay potency score (higher = more potent)": -0.66}, {"sequence": "TTCTTCAGAGATGCCTTGCTTT", "sensor-assay potency score (higher = more potent)": -0.404}, {"sequence": "TTAAGCATTCGTGACATTCATA", "sensor-assay potency score (higher = more potent)": -1.02}, {"sequence": "TAACATAGCACTAATGGGCGTT", "sensor-assay potency score (higher = more potent)": 0.0821}]}]}
